# Experimental data as given in PubChem BioAssay (NCATS).
# Unmarked numbers belong to inactive results. Records with an inconclusive call do not appear. A call without a number means that no potency is given here. Active and inactive are the calls of the source. Unless noted, calls come from the whole dose curve; as a rule, active = well fitted curve in the direction sought with a large enough effect; inconclusive = small, poorly fitted or top-dose-only effect, or another doubt; inactive = no such curve, though single readings can be large; an effect the other way counts as inactive or inconclusive.
# Key:
# [1] = Cellular Toxicity (caspase-3) N2a (AID 665);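 note: compound exposure lasted 16 h at 37 °C before readout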
# Method in brief: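 Mouse N2a neuroblastoma cells, 1500 per well, treated 16 h at 37 °C in complete medium; caspase-3/7 activity by Caspase-Glo luminescence after 1 h. Normalized to DMSO and 10 uM staurosporine; AC50 from Hill fits.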
# [2] = Cellular Toxicity (caspase-3) Renal Proximal Tubule (AID 667);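 note: cells exposed to compound for 16 hours at 37 °C before detection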
# Method in brief: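 Caspase-Glo 3/7 read-out, rat primary kidney proximal tubule cells. Compound exposure 16 h, 37 °C; detection after 1 h at RT. Activity scaled to DMSO and 10 uM staurosporine.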
# [3] = Cell Viability - LYMP2-001 (AID 921);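 note: potency is the fitted concentration of half-maximal effect; cells exposed to compound for 24 h at 37 °C; nearly all actives have a fitted effect of over 70% in size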
# Method in brief: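 A lymphoblastoid cell line of human origin was treated with library compounds across a concentration series for 24 hours, and viable cell number was estimated from ATP-driven luciferase light output. Hill modeling gave AC50.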
# [4] = MultiTox-Fluor Cytotoxicity Assay - LYMP1-001 - Live Cells (AID 947); note: potency is the fitted concentration of half-maximal effect
# [5] = biological target: Guanine nucleotide-binding protein G(i) subunit alpha-1 (Homo sapiens) (UniProt P63096); assay: qHTS Assay for Inhibitors of RGS12 GoLoco Motif Activity (Green Fluorophore) (AID 879);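 note: negative values mean loss of peptide binding seen as reduced polarization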
# Chain of Guanine nucleotide-binding protein G(i) subunit alpha-1 (Homo sapiens) (P63096 whole entry, looked up): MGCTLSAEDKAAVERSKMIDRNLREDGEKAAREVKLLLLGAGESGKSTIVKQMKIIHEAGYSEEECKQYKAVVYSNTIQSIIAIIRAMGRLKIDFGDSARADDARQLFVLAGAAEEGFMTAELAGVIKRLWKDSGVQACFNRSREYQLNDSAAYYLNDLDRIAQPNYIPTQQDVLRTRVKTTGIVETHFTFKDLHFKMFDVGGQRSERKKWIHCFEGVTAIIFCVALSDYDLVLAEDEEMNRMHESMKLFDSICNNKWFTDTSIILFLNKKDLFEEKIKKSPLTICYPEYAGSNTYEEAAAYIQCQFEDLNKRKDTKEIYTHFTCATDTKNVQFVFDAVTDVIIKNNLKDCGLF
# Method in brief: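 Fluorescence polarization assay: 50 nM Gαi1 with 10 nM FITC-labeled RGS12 GoLoco peptide in 10 mM Tris pH 7.5, 150 mM NaCl, 0.1 mM GDP, 0.05% NP40, 10 min at room temperature with compound.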
# [6] = biological target: Cytochrome P450 2C9 (Homo sapiens) (UniProt P11712); assay: qHTS Assay for Inhibitors and Substrates of Cytochrome P450 2C9 (AID 883); note: nearly all actives have a fitted effect of over 60% in size
# Chain of Cytochrome P450 2C9 (Homo sapiens) (P11712 whole entry, looked up): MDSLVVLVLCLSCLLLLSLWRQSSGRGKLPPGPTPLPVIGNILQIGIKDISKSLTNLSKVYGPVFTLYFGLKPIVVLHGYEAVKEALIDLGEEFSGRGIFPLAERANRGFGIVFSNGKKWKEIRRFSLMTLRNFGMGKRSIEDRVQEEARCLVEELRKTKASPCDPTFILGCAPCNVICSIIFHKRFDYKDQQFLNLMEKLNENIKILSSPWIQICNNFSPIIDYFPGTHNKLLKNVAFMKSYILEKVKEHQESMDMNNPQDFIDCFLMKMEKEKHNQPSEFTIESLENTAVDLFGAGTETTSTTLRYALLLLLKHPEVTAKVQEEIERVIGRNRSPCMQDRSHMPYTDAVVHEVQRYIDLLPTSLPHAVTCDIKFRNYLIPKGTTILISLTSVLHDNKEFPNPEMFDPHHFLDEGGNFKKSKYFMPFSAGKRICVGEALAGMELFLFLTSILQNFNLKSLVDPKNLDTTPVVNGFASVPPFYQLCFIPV
# Method in brief: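 A luminogenic readout tracked human CYP2C9 (10nM) converting deoxyluciferin (100uM, at KM) in 25mM KPO4 during 60 min at 37C with regenerated NADPH. Values normalized to 57uM sulphaphenazole as complete inhibition.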
# [7] = biological target: Cytochrome P450 3A4 (Homo sapiens) (UniProt P08684); assay: qHTS Assay for Activators of Cytochrome P450 3A4 (AID 885); note: nearly all actives have a fitted effect of over 65% in size; note: potency is the fitted concentration of half-maximal effect
# Chain of Cytochrome P450 3A4 (Homo sapiens) (P08684 whole entry, looked up): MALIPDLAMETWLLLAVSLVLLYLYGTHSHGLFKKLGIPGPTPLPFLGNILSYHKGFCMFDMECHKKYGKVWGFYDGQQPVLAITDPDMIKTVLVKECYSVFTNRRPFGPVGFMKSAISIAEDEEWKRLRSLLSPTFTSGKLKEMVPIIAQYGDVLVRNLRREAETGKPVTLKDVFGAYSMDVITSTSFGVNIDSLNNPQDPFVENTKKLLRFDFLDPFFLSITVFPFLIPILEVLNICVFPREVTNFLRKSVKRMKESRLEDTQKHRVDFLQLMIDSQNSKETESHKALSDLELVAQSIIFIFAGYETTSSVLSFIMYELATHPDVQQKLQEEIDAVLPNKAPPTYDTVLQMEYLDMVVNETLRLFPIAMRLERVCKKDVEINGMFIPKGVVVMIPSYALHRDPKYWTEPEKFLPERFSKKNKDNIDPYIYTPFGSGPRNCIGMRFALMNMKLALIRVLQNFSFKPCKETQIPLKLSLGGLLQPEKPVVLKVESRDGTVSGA
# Method in brief: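 Quantitative HTS format: compounds preincubated with 20nM human CYP3A4 and Luciferin-PPXE substrate at KM, reaction started by NADPH regeneration, stopped after 60 min, luciferase luminescence read 20 min later.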
# [8] = Confirmation and Secondary Assay for Modulators of Hemoglobin Beta Chain Splicing at IVS2 654 locus (AID 910);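 note: per-well total GFP intensity by laser scanning cytometry after 2-day treatment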
# Method in brief: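 HeLa cells stably carrying EGFP interrupted by mutant beta-globin IVS2-654 intron (CMV-driven) were treated with compound for 2 days at 37C; corrected splicing was scored as total peak GFP intensity per well (488 nm excitation, 500-520 nm emission).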
# [9] = qHTS Assay for Identification of Small Molecule Agonists for Hypoxia Response Element Signaling Pathway (AID 914; active = well fitted activation curve with a large enough effect in the signal ratio, with a control signal flat, not every such curve was filed as active; the % refers to the signal ratio); conditions: ME-180 (cervical carcinoma) HRE-bla reporter, beta-lactamase ratio, CoCl2, 17 h; active compounds read high
# Method in brief: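 HRE-bla ME-180 assay for agonist-like enhancement of an EC50 CoCl2 stimulus: 17 h at 37 degrees Celsius, CCF4 for 2.5 h, ratiometric 460/530 nm signal converted to %Activity and fitted to AC50.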
# [10] = qHTS Assay for Identification of Small Molecule Agonists for Thrombopoietin (TPO) Signaling Pathway (AID 917)
# Method in brief: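 IL-3-dependent murine pro-B Ba/F3 cells, stably transfected with human TPO receptor and GpIIb-promoter luciferase, are incubated 24 hrs at 37 C with test compound and 26 pM TPO; luciferase signal is read after 10 min at room temperature.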
# [11] = Confirmation and Secondary Assay for Modulators of Hemoglobin Beta Chain Splicing at IVS2 705 locus (AID 930);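 note: HeLa cells stably expressing the EGFP-705 splicing reporter; GFP fluorescence per well restored by corrected splicing of the IVS2-705 intron in EGFP; series mostly up to about 46 µM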
# Method in brief: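 HeLa IVS2-705 EGFP reporter cells, 500/well, compound 2 d at 37C; correct splicing yields fluorescent EGFP. Control: 500 nM antisense PNA. Read-out: total peak GFP intensity.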
# [12] = biological target: Pyruvate kinase (Leishmania mexicana) (UniProt Q27686); assay: qHTS Validation Assay for Inhibitors of Leishmania Mexicana Pyruvate Kinase (AID 945)
# Chain of Pyruvate kinase (Leishmania mexicana) (Q27686 2-499 E452W): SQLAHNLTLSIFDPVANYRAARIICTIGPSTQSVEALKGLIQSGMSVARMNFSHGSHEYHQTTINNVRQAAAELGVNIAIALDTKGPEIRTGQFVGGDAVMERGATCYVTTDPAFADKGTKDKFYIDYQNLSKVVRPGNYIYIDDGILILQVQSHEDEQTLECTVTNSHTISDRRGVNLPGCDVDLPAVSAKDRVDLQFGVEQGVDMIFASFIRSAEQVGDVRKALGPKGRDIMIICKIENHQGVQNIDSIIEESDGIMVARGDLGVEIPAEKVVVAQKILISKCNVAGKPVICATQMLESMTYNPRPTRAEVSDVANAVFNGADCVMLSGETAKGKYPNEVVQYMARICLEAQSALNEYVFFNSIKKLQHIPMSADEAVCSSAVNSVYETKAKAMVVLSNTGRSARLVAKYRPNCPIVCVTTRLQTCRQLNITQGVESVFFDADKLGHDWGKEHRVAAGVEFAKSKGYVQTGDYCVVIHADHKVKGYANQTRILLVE
# Method in brief: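 Eight-point qHTS titrations; enzyme 0.2 nM LmPYK (E451W mutant); substrates 0.5 mM PEP, 0.1 mM ADP; 7 mM MgCl2; 1 h room temperature; PKLight luminescence normalized to neutral control.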
# [13] = biological target: Cytochrome P450 3A4 (Homo sapiens) (UniProt P08684); assay: qHTS Assay for Inhibitors and Substrates of Cytochrome P450 3A4 (AID 884); note: series mostly up to about 57 µM; nearly all actives have a fitted effect of over 50% in size
# Method in brief: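 20 nM human CYP3A4 with 25 uM Luciferin-PPXE (at KM) in 200 mM KPO4, preincubated 10 min with compound; NADPH regeneration started a 60 min RT reaction. Luciferin detected by luminescence, normalized to 57 uM ketoconazole as full inhibition.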
# [14] = biological target: Muscarinic acetylcholine receptor M1 (Rattus norvegicus) (UniProt P08482); assay: qHTS Assay for Antagonists of Acetylcholine Muscarinic M1 Receptor: Kinetic Measurement of Intracellular Calcium Response (AID 943); note: nearly all actives have a fitted effect of over 75% in size; note: potency is the fitted concentration of half-maximal effect
# Chain of Muscarinic acetylcholine receptor M1 (Rattus norvegicus) (P08482 whole entry, looked up): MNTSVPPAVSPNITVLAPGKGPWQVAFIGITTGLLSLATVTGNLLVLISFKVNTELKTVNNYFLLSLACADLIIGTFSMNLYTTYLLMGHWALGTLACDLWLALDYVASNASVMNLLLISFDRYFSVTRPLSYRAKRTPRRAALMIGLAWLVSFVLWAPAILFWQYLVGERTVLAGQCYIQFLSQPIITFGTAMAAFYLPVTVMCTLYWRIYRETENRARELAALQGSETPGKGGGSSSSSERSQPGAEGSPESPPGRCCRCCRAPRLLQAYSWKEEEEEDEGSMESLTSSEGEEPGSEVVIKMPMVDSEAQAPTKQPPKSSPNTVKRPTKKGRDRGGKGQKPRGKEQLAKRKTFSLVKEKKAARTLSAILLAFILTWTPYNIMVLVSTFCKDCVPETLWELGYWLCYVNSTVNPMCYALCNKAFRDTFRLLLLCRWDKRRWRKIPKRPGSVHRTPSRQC
# Method in brief: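 CHO cells expressing rat M1 receptor, Fluo-4 loaded, preincubated 10 min with compound, then stimulated with EC80 carbachol (100 nM final). Kinetic calcium fluorescence over 4 min; response taken as peak over basal signal.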
# [15] = biological target: Muscarinic acetylcholine receptor M1 (Rattus norvegicus) (UniProt P08482); assay: qHTS Assay for Antagonists of Acetylcholine Muscarinic M1 Receptor: Measurement of IP-One Response (AID 944); note: nearly all actives have a fitted effect of over 75% in size; note: potency is the fitted concentration of half-maximal effect
# Method in brief: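 CHO cells stably expressing rat M1, pretreated 10 min with compound, then stimulated 30 min with carbachol at EC80 (200 nM) in LiCl-containing buffer pH 7.4; IP1 accumulation read by HTRF competition (665/620 nm).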
# [16] = MultiTox-Fluor Cytotoxicity Assay - LYMP1-001 - Dead Cells (AID 946); note: potency is the fitted concentration of half-maximal effect
# Method in brief: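 In this qHTS, 15 uM tetraoctylammonium bromide defined 100% and DMSO defined basal activity. Lymphoblastoid cells (LYMP1-001, 2500 per well) received compound for 16 hr at 37 C before a fluorogenic dead-cell substrate readout at 485/520 nm.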
# [17] = biological target: Cytochrome P450 2D6 (Homo sapiens) (UniProt P10635); assay: qHTS Assay for Inhibitors and Substrates of Cytochrome P450 2D6 (AID 891); note: potency is the fitted concentration of half-maximal effect; nearly all actives have a fitted effect of over 60% in size
# Chain of Cytochrome P450 2D6 (Homo sapiens) (P10635 whole entry, looked up): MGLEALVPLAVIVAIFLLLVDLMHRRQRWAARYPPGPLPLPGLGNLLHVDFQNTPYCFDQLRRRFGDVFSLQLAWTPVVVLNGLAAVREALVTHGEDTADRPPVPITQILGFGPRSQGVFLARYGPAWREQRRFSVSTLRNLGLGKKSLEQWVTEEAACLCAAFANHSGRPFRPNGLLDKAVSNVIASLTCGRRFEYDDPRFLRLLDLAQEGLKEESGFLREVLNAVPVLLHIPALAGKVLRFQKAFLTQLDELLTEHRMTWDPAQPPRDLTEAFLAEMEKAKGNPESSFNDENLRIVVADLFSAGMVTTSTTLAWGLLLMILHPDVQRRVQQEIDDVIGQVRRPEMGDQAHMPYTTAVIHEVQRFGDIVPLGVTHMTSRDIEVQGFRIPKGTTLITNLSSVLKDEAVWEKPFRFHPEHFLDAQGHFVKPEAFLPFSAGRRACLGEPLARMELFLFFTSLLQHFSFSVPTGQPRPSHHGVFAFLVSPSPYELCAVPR
# Method in brief: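 Human CYP2D6 (5 nM) with 30 uM Luciferin-ME EGE (at Km) in 100 mM KPO4, compound preincubated 10 min, then NADPH regeneration system for 60 min at room temperature. Luciferin read by luminescence; normalized to 1.43 uM quinidine.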
# [18] = biological target: Cytochrome P450 2C19 (Homo sapiens) (UniProt P33261); assay: qHTS Assay for Inhibitors and Substrates of Cytochrome P450 2C19 (AID 899); note: nearly all actives have a fitted effect of over 60% in size
# Chain of Cytochrome P450 2C19 (Homo sapiens) (P33261 whole entry, looked up): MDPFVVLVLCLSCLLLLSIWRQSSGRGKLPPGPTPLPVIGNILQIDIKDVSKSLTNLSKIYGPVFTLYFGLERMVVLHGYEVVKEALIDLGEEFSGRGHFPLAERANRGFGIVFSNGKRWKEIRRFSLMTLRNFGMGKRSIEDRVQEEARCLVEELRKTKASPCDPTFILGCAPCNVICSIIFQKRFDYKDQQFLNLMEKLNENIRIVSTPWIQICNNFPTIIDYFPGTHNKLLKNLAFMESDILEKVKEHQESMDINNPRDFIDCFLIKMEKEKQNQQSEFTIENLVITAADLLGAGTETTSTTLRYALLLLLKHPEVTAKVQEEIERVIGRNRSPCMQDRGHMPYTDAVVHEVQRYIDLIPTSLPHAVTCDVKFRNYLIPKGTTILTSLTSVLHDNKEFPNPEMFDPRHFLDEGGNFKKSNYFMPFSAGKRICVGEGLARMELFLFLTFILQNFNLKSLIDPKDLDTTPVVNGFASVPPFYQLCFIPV
# Method in brief: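 NADPH-dependent conversion of Luciferin-H EGE (10uM, at KM) by 5nM enzyme in 50mM KPO4, 60 min at 37C following 10 min compound preincubation. Stopped with luciferin detection buffer; luminescence read after 20 min.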
smiles,measurement,setting,value
CCCCCCCCCCCC[N+](C)(C)CCOc1ccccc1,outcome,[1],inactive
same,outcome,[2],inactive
same,Potency,[3],31.6 µM (active)
same,Potency,[4],25.1 µM (active)
c1ccc2nc(N3CCNCC3)ccc2c1,outcome,[5],inactive
same,Potency,[6],inactive
same,Potency,[7],inactive
same,outcome,[8],inactive
same,activation,[9],-4.77%
same,outcome,[10],inactive
same,outcome,[11],inactive
same,outcome,[12],inactive
NC(=O)CN1CCCC1=O,outcome,[5],inactive
same,Potency,[13],inactive
same,outcome,[8],inactive
same,outcome,[10],inactive
same,outcome,[11],inactive
same,outcome,[12],inactive
COc1ccc(C(=O)N2CCCC2=O)cc1,outcome,[5],inactive
same,outcome,[8],inactive
same,outcome,[10],inactive
same,outcome,[11],inactive
same,outcome,[12],inactive
Oc1ccc2[nH]cc(CCCCN3CC=C(c4ccccc4)CC3)c2c1,Potency,[13],inactive
same,Potency,[7],3.98 µM (active)
C[C@H](N)[C@H](O)c1ccc(O)c(O)c1,outcome,[5],inactive
same,Potency,[14],inactive
same,Potency,[15],inactive
same,outcome,[12],inactive
CC[n+]1c(-c2ccccc2)c2cc(N)ccc2c2ccc(N)cc21,outcome,[1],inactive
same,outcome,[2],inactive
same,Potency,[7],inactive
same,outcome,[8],inactive
same,Potency,[3],7.94 µM (active)
same,outcome,[11],inactive
same,Potency,[16],39.8 µM (active)
same,Potency,[4],25.1 µM (active)
CN(C)CC/C=C1\c2ccccc2Sc2ccc(Cl)cc21,Potency,[17],2.51 µM (active)
CCCCCCCCCCCCCCCC[n+]1ccccc1,Potency,[13],inactive
same,outcome,[8],inactive
same,outcome,[11],inactive
Cc1cc(C(C)(C)C)cc(C)c1CC1=NCCN1,Potency,[14],5.62 µM (active)
same,Potency,[15],10 µM (active)
Oc1ccc(Cl)cc1Cc1cc(Cl)ccc1O,Potency,[7],inactive
O=C(NC(=O)c1c(F)cccc1F)Nc1cc(Cl)c(OC(F)(F)C(F)C(F)(F)F)cc1Cl (stereo unspecified),Potency,[13],inactive
same,outcome,[8],inactive
same,outcome,[11],inactive
COC(=O)C1=C(C)NC(C)=C(C(=O)OC)C1c1ccccc1[N+](=O)[O-],Potency,[16],50.1 µM (active)
O=C1NCN(c2ccccc2)C12CCN(CCCOc1ccc(F)cc1)CC2,Potency,[17],0.158 µM (active)
CCCCN(CCCC)CCC(O)c1cc2c(Cl)cc(Cl)cc2c2cc(C(F)(F)F)ccc12 (stereo unspecified),Potency,[7],inactive
same,Potency,[17],3.98 µM (active)
c1ccc(-c2ccc(C(c3ccccc3)n3ccnc3)cc2)cc1 (stereo unspecified),Potency,[7],inactive
CCNc1nc(Cl)nc(NCC)n1,Potency,[13],inactive
same,outcome,[8],inactive
same,outcome,[11],inactive
O=C(CCCN1CCC(n2c(=O)[nH]c3ccccc32)CC1)c1ccc(F)cc1,Potency,[17],6.31 µM (active)
CC(C)[N+](C)(CCC(C(N)=O)(c1ccccc1)c1ccccc1)C(C)C,Potency,[13],inactive
same,Potency,[17],3.98 µM (active)
same,outcome,[8],inactive
same,outcome,[11],inactive
Clc1ccc(CSC(Cn2ccnc2)c2ccc(Cl)cc2Cl)cc1 (stereo unspecified),Potency,[7],inactive
same,outcome,[8],inactive
same,outcome,[11],inactive
NC(N)=NCCC[C@H](N)C(=O)O,Potency,[18],inactive
Cc1ccc(N=CN(C)C=Nc2ccc(C)cc2C)c(C)c1,outcome,[8],inactive
same,outcome,[11],inactive
CC(=O)c1ccc2c(c1)N(CCCN(C)C)c1ccccc1S2,Potency,[17],2.51 µM (active)
CN(C)C(=O)Oc1cc(OC(=O)N(C)C)cc(C(O)CNC(C)(C)C)c1 (stereo unspecified),Potency,[13],inactive
same,outcome,[8],inactive
same,outcome,[11],inactive
CCCC(C)C1(CC)C(=O)N=C(S)NC1=O (stereo unspecified),outcome,[8],inactive
same,outcome,[11],inactive
Clc1ccc(C(OCCN2CCCCC2)c2ccccc2)cc1 (stereo unspecified),Potency,[7],inactive
same,outcome,[8],inactive
same,outcome,[11],inactive
Clc1ccc(CO/N=C(\Cn2ccnc2)c2ccc(Cl)cc2Cl)c(Cl)c1,Potency,[7],inactive
same,outcome,[8],inactive
same,outcome,[11],inactive
N#Cc1nn(-c2c(Cl)cc(C(F)(F)F)cc2Cl)c(N)c1S(=O)C(F)(F)F (stereo unspecified),Potency,[7],inactive
same,outcome,[8],inactive
same,outcome,[11],inactive
